Assay outcomes as filed in PubChem.
FAS-TE inh: blocks the thioesterase domain of human fatty acid synthase. P49327. recombinant FAS-TE, OMFH fluorogenic substrate, fluorescence endpoint. inhibition, % at 15 µM. 360,000 tested, 0.67% active;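 active means compounds whose normalised, plate-corrected inhibition of enzyme fluorescence in the single-dose primary screen is 50% or more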
Mot1-301 SUMO: inhibitors of SUMOylation pathway: yeast Mot1-301 growth rescue; S. cerevisiae Mot1-301 growth rescue, ATP luminescence, 38.5C; percent above DMSO median, 100 means doubled; growth rescue, % at 18.8 µM; 320,000 tested, 1% active;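 active means every valid replicate shows activation above 250% relative to neutral control wells; inactive means the rest, any valid replicate at or below 250%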
MPTP block: blocks calcium-induced mitochondrial swelling. isolated mouse mitochondria, Ca2+ swelling absorbance, 30 min. inhibition, % at 10 µM. 360,000 tested, 1.4% active;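 active means inhibition of 50% or more, scaled per plate between neutral and stimulator controls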
aDG glyco up: increases alpha dystroglycan glycosylation; Pro5-aDG cells, alpha-DG glycosylation AlphaScreen (IIH6); 0% Pro5, 100% B10-LARGE cell signal; activation, % at 10 µM; 360,000 tested, 0.22% active; AID 624168;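 active means activation of at least 8% versus controls, or a plate z-score of at least 8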;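 further: Pro5 are CHO cells carrying HIG-tagged alpha-DG that lacks glycosylation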
Yeast superoxide: caloric restriction mimetics inhibiting age-related superoxide in yeast. S. cerevisiae aged cells, superoxide DHE fluorescence; active compounds read low. superoxide response (% of plate mean), % at 10 µM. AID 2690. 330,000 tested, 0.18% active;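 active means superoxide response under a set limit, about three screen SD below normal, cut at about 65% in these data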;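 further: yeast aged for seven days with compound at 30 °C before DHE staining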
Cardio protect: protects H9c2 cardiomyocytes from peroxide injury. protection from H2O2 cell death, % at 20 µM. H2O2 injury protection, ATPLite, 2 h. 360,000 tested, 0.63% active;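 active means compounds giving at least 50% protection of heart cells from peroxide-induced death in the single-dose screen, raw or plate-pattern-corrected value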
Rh123 counter: membrane potential counter-screen of mitochondrial pore inhibitors; shares compounds with MPTP block; isolated mitochondria, Rhodamine 123 fluorescence; inhibition, % at 10 µM; 5,000 tested, 78% active; AID 624504; in the data active means inhibition above about 22%
MPTP swell DR: MPTP inhibition, dose response swelling confirmation; shares compounds with MPTP block; isolated mitochondria swelling, absorbance; IC50, µM; 780 tested, 58% active; AID 651561; in the data active means IC50 below about 20 µM
MPTP counter DR: counter-screen for mitochondrial permeability transition pore inhibitors, dose response | shares compounds with MPTP block | isolated mitochondria counterscreen, fluorescence read-out | IC50, µM | 780 tested, 49% active | AID 651564; in the data active means IC50 below about 80 µM
Of the large screens only hits and unclear results are named; the others gave an inactive call (follow-up assays come after a bar, where shown); ! = not active in a repeat. In the library only some 3.8% were active in any assay of this set; here they are far more common.

N=c1c2c(n(Cc3ccc(Br)cc3)c3c1CCC3)CCCC2	none
CCOc1ccc(NC(=O)Nc2nnc(CC)s2)cc1	none
O=C(NCC(c1ccc(F)cc1)N1CCOCC1)c1ccc([N+](=O)[O-])o1 (stereo not given)	none
COc1ccc(CCNc2c(C)c(C)nc3ncnn23)cc1	MPTP block 74.5 | Rh123 counter 82.5
CC(C)OCCCN1CC(=O)N2[C@@H](Cc3c([nH]c4ccccc34)C2(C)C)C1=O	none
CCOc1ccc(OCc2cccc(C(=O)Nc3ccc(CN4CCCCC4)cc3)c2)cc1	MPTP block 87.4 | Rh123 counter inactive | MPTP swell DR 2.37 | MPTP counter DR 43
N#C/C(=C(/O)c1ccc([N+](=O)[O-])cc1)c1nc2ccccc2[nH]1	none
Cn1c(SC(C(=O)Nc2ccc(F)cc2)c2ccccc2)nc2ccccc21 (stereo not given)	MPTP block 64 (no result: Mot1-301 SUMO) | Rh123 counter 66
O=C(Cc1ccc(Cl)cc1)Nc1ncc([N+](=O)[O-])s1	MPTP block 96.2 (no result: Mot1-301 SUMO, Yeast superoxide) | Rh123 counter 88.9
CN1OC[C@@H]2CN(Cc3ccc(Cl)cc3)[C@H](c3cccc(Br)c3)C[C@@H]21	none (no result: Mot1-301 SUMO, Yeast superoxide)
Cc1cc(C)n(-c2nc(N(c3ccccc3)c3ccccc3)nc(-n3nc(C)cc3C)n2)n1	MPTP block 80 | Rh123 counter inactive
CC(C)CNC(=O)C1(C)CCCCCN1C(=O)c1cc2ccccc2s1 (stereo not given)	none (no result: Mot1-301 SUMO, Yeast superoxide)
CSC1=NSC2=NC(=O)/C(=C\c3coc4ccccc4c3=O)C(=N)N12	MPTP block 95 | Rh123 counter 90
CCOc1ccc(Oc2ccc(NS(=O)(=O)c3cc(C(=O)O)ccc3Cl)cc2)cc1	none
Cc1nn(CCCC(=O)Nc2sc3c(c2C#N)CCC3)c(C)c1[N+](=O)[O-]	none
COc1ccc(CNC(=O)C2CCCN2C(=O)Nc2cccc(Cl)c2)cc1 (stereo not given)	none (no result: Mot1-301 SUMO, Yeast superoxide)
COc1ccc(C(C(=O)NC2CCCC2)N(C(=O)c2ccco2)c2cc3c(cc2C(C)=O)OCO3)cc1 (stereo not given)	none
COc1ccc(/C=N/OCC(=O)N=Nc2c(O)[nH]c3ccc(Br)cc23)cc1OC	none
Cc1ccc(NC(=O)COc2ccc(N(C)C(=O)C(C)(C)C)cc2)cc1S(=O)(=O)N1CCCCC1	MPTP block 92.7, aDG glyco up 4.6 | Rh123 counter 100.2
Cc1ccc(C)c(OCC(=O)Nc2nonc2NC(=O)COc2cc(C)ccc2C)c1	MPTP block 89.7 | Rh123 counter 83.7
O=[N+]([O-])c1nccn1C1C=CC(O)C(CO)O1 (stereo not given)	none (no result: Mot1-301 SUMO, Yeast superoxide, Cardio protect)
CC(C)COC(=O)NCCOC(=O)Nc1cccc(Cl)c1	MPTP block 102 | Rh123 counter 100
COc1ccc(/C(C)=N/OCC(=O)N=Nc2c(O)[nH]c3ccc(Br)cc23)cc1	MPTP block 57.3 | Rh123 counter inactive | MPTP swell DR inactive | MPTP counter DR 10
O=C(N/N=C/c1cc([N+](=O)[O-])ccc1O)Nc1ccccc1	none
COCCn1c(COc2cccc(OC)c2)nnc1SCC(=O)NC1CCCCC1	none
CC(C1CC1)N(Cc1ccccc1)C(=S)Nc1cccc(C(F)(F)F)c1 (stereo not given)	MPTP block 65.4 | Rh123 counter 84.6
CC(Oc1ccc(F)cc1)C(=O)N(CCC1=CCCCC1)c1c(N)n(Cc2ccccc2)c(=O)[nH]c1=O (stereo not given)	none
O=C(c1ccccc1)c1ccc(C(=O)N2CCN(c3ccccc3O)CC2)cc1	none (no result: Mot1-301 SUMO, Yeast superoxide)
Nc1ncnc2c1ncn2[C@@H]1O[C@H](C(=O)NCc2ccc(OC(F)(F)F)cc2)[C@@H](O)[C@H]1O	none (no result: Mot1-301 SUMO, Yeast superoxide)
Cn1nc(C(F)(F)F)c(-c2ccc(F)cc2)c1NC(=O)c1ccco1	none
O=C(NNc1nc2ccccc2s1)Nc1ccc(Cl)c(Cl)c1	MPTP block 74 | Rh123 counter 75
COC(=O)/C=C1\SC(=Nc2ccc(Cl)c(Cl)c2)NC1=O	MPTP block 95.0 | Rh123 counter 51.9
O=C(N/N=C/c1cc([N+](=O)[O-])ccc1O)NC12CC3CC(CC(C3)C1)C2	MPTP block 73.9 | Rh123 counter 43.8
Cc1cccc(-c2nsc(SCC(=O)Nc3ccc4c(c3)OCO4)n2)c1	MPTP block 54 | Rh123 counter 65
Cc1csc2c(N3CCN(S(=O)(=O)c4ccc(Cl)cc4)CC3)ncnc12	MPTP block 67 | Rh123 counter 21
CCOC(=O)c1cccc(NC(=O)/C=C/c2ccc([N+](=O)[O-])cc2)c1	MPTP block 92 | Rh123 counter 78
CCOc1ccc(S(=O)(=O)N(C)c2ccc(OCC(=O)Nc3nc4ccccc4s3)cc2)cc1	MPTP block 96 | Rh123 counter 80
Fc1ccc(-c2nc3c4ccccc4ccn3c2CC2CCCCC2)cc1	none (no result: Mot1-301 SUMO, Yeast superoxide)
O=C(Oc1ccc2ccc(OC(=O)N3CCCCCC3)cc2c1)N1CCCCCC1	MPTP block 69 | Rh123 counter 81
CCc1nc(N2CCN(C(=O)CCl)CC2)c2c3c(sc2n1)CC(C)CC3 (stereo not given)	none
CC(=O)c1ccc(-c2cnc3c(NC=O)cc(-c4ccccc4Oc4ccccc4)cn23)cc1	none (no result: Mot1-301 SUMO, Yeast superoxide)
CCN1CCCc2cc(CN(CCN3CCOCC3)C(=S)Nc3cccc(OC)c3)ccc21	none
COc1ccc(-n2c(C)n[nH]c2=O)cc1	none
C[C@@]12C(=O)N(Cc3ccccc3)CC(=O)N1[C@H]1c3ccccc3OC[C@@H]1[C@@H]2c1ccccc1	none
C=CCn1c(COc2ccc(Cl)cc2)nnc1SCC(=O)N/N=C/c1cccc(O)c1	none
CCc1cc2c3c(c1)C(C)CC(C)(C)N3C(=O)/C2=C1\SC(=O)NC1=O (stereo not given)	MPTP block 55 | Rh123 counter 47
O=C(/C=C/c1ccc(Cl)cc1Cl)NCCSc1ccccc1	MPTP block 96.3 | Rh123 counter 91.6
O=c1[nH]c(/C=C/c2cccc3ccccc23)nc2ccccc12	none
Cc1cc(CN(C)C(=O)c2cc(COc3ccc4ncccc4c3)on2)on1	MPTP block 96 | Rh123 counter 73
Cc1ccccc1-c1nsc(SCC(=O)Nc2ccc3c(c2)OCO3)n1	MPTP block 84 | Rh123 counter 66
Oc1ccc(-c2nnc(SCC3CCCCC3)o2)cc1	MPTP block 54.9 | Rh123 counter 53.5
CCC(C)Sc1cc(-c2nc3ccc(C)cn3c2NCc2ccccc2)ccc1OC (stereo not given)	MPTP block 54! | Rh123 counter 105
CC(C)CSC1=NSC2=NC(=O)/C(=C\c3ccccc3)C(=N)N12	MPTP block 73 | Rh123 counter 91
Cc1nc2ccc(NC(=O)c3ccc(Cl)c(S(=O)(=O)N(C)c4ccccc4)c3)cc2s1	MPTP block 74 | Rh123 counter 69
